Measured values reported in PubChem BioAssay AID1159580 (chemical genetic matrix, 2015).
Several values for one entry are separate records, joined by “and”; a condition that tells them apart may be missing. Equal entries are not always repeated. The campaign covered roughly 5,500 compounds. About 2,000 (36%) were called active. Not shown: some 18% with an inconclusive outcome. Rule as the data show it: active = normalized growth mostly below about 0.91 (no sharp cut-off); inconclusive = no clear call, values can overlap the other calls; inactive = mostly above about 0.92. The list shows a part of the results.

Experiment: chemical genetic growth profiling, strain panel (AID 1159580);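 also: tested at 20 µM; growth read once vehicle control cultures reached saturation at 30 °C; 1 = growth at the plate median or of vehicle wells; lower values mean less growth of the strain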
Conditions: S. cerevisiae deletion strains, growth OD

Measured: normalized growth

OCCN1C[C@@H](O)[C@@H](O)C(O)C1CO (stereo partly specified)
inactive: locus YAL013W, strain DEP1, stronger effect = lower value 1.02 | locus YAL021C, strain ccr4, stronger effect = lower value 0.993 | locus YAL026C, strain drs2, stronger effect = lower value 1.02 | locus YAL030W, strain snc1, stronger effect = lower value 0.999 | locus YBL061C, strain skt5, stronger effect = lower value 1.01 | locus YBR009C, strain hhf1, stronger effect = lower value 1 | locus YBR021W, strain FUR4, stronger effect = lower value 1.01 | locus YBR023C, strain chs3, stronger effect = lower value 1 | locus YBR171W, strain sec66, stronger effect = lower value 1.01 | locus YBR229C, strain ROT2, stronger effect = lower value 1.02 | locus YBR231C, strain swc5, stronger effect = lower value 1.01 | locus YBR279W, strain paf1, stronger effect = lower value 1.01 | locus YCL011C, strain gbp2, stronger effect = lower value 0.996 | locus YCL016C, strain dcc1, stronger effect = lower value 0.993 | locus YCL029C, strain bik1, stronger effect = lower value 1 | locus YCL069W, strain vba3, stronger effect = lower value 0.991 | locus YCR088W, strain abp1, stronger effect = lower value 0.997 | locus YDL005C, strain med2, stronger effect = lower value 1.01 | locus YDL035C, strain GPR1, stronger effect = lower value 1.01 | locus YDL040C, strain nat1, stronger effect = lower value 1 | locus YDL074C, strain BRE1, stronger effect = lower value 1.03 | locus YDL101C, strain DUN1, stronger effect = lower value 1.01 | locus YDL134C, strain PPH21, stronger effect = lower value 1.02 | locus YDL185W, strain tfp1, stronger effect = lower value 0.994 | locus YDL192W, strain arf1, stronger effect = lower value 1 | locus YDR001C, strain nth1, stronger effect = lower value 1 | locus YDR069C, strain doa4, stronger effect = lower value 1.01 | locus YDR101C, strain arx1, stronger effect = lower value 1.01 | locus YDR137W, strain rgp1, stronger effect = lower value 1.01 | locus YDR150W, strain NUM1, stronger effect = lower value 1.02 | locus YDR159W, strain sac3, stronger effect = lower value 1.01 | locus YDR162C, strain NBP2, stronger effect = lower value 1.01 | locus YDR195W, strain ref2 0.992 | locus YDR297W, strain sur2, stronger effect = lower value 1.01 | locus YDR318W, strain mcm21, stronger effect = lower value 1 | locus YDR334W, strain swr1, stronger effect = lower value 1.01 | locus YDR335W, strain msn5, stronger effect = lower value 0.992 | locus YDR388W, stronger effect = lower value 1 | locus YDR392W, strain spt3, stronger effect = lower value 0.989 | locus YDR502C, strain sam2, stronger effect = lower value 1 | locus YEL003W, strain gim4, stronger effect = lower value 1.01 | locus YEL037C, strain rad23, stronger effect = lower value 1 | locus YEL061C, strain CIN8 (second series), stronger effect = lower value 0.989 | locus YEL061C, strain CIN8, stronger effect = lower value 1.02 | locus YER015W, strain faa2, stronger effect = lower value 1.01 | locus YER016W, strain bim1, stronger effect = lower value 0.983 | locus YER110C, stronger effect = lower value 0.993 | locus YER111C, strain swi4, stronger effect = lower value 1.02 | locus YER155C, strain BEM2 (second series), stronger effect = lower value 1.01 | locus YER155C, strain BEM2, stronger effect = lower value 1.01 | locus YER167W, strain BCK2, stronger effect = lower value 1.02 | locus YFR010W, strain ubp6, stronger effect = lower value 1.01 | locus YGL078C, strain dbp3, stronger effect = lower value 1.01 | locus YGL086W, strain mad1, stronger effect = lower value 1 | locus YGL167C, strain pmr1, stronger effect = lower value 1.01 | locus YGL173C, strain kem1, stronger effect = lower value 1.02 | locus YGL227W, strain vid30, stronger effect = lower value 1.01 | locus YGL240W, strain doc1, stronger effect = lower value 1.01 | locus YGL248W, strain PDE1, stronger effect = lower value 1.01 | locus YGL253W, strain hxk2, stronger effect = lower value 1 | locus YGR078C, strain PAC10, stronger effect = lower value 1.04 | locus YGR135W, strain pre9, stronger effect = lower value 1 | locus YGR229C, strain SMI1, stronger effect = lower value 1.02 | locus YGR252W, strain gcn5, stronger effect = lower value 0.969 | locus YHR013C, strain ard1, stronger effect = lower value 0.988 | locus YHR027C, strain rpn1, stronger effect = lower value 1.01 | locus YHR030C, strain SLT2, stronger effect = lower value 1.02 and 1.01 | locus YHR079C, strain IRE1 (second series), stronger effect = lower value 1.01 | locus YHR079C, strain IRE1, stronger effect = lower value 1 | locus YHR094C, strain hxt1, stronger effect = lower value 1.01 | locus YHR129C, strain ARP1, stronger effect = lower value 1.01 | locus YHR142W, strain chs7, stronger effect = lower value 0.984 | locus YHR200W, strain rpn10, stronger effect = lower value 1 | locus YIL066C, strain RNR3, stronger effect = lower value 1.02 | locus YIL073C, strain SPO22, stronger effect = lower value 1.03 | locus YIL125W, strain kgd1, stronger effect = lower value 1 | locus YIR030C, strain dcg1, stronger effect = lower value 1.01 | locus YJL092W, strain hpr5, stronger effect = lower value 1 | locus YJL095W, strain BCK1 (second series), stronger effect = lower value 1.01 | locus YJL095W, strain BCK1, stronger effect = lower value 1.02 and 1.01 | locus YJL115W, strain asf1, stronger effect = lower value 1.02 | locus YJL129C, strain trk1, stronger effect = lower value 0.997 | locus YJL134W, strain LCB3, stronger effect = lower value 1.01 | locus YJL154C, strain vps35, stronger effect = lower value 0.994 | locus YJL164C, strain tpk1, stronger effect = lower value 0.996 | locus YJL166W, strain qcr8, stronger effect = lower value 1.01 | locus YJL168C, strain set2, stronger effect = lower value 1 | locus YJL187C, strain SWE1 (second series), stronger effect = lower value 1.02 | locus YJR043C, strain POL32, stronger effect = lower value 1 | locus YJR066W, strain TOR1, stronger effect = lower value 0.962 | locus YJR075W, strain HOC1, stronger effect = lower value 1.01
